In PubChem BioAssay (NCI) one finds growth data, which are given here for 9 molecules.

Compounds without any hit were thinned out: in the full panel of roughly 83,000, 20% have a hit.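 Values shown are percent growth following 48 h exposure of cells in 96-well plates to a single concentration of compound; below 10 was considered active.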 A number with no mark means an inactive call. Activity calls are given as the source filed them.

What all share (assay): NCI-60 one-dose screen, 48 h (100 = growth as untreated, 0 = no growth, -100 = all killed)
What all share (conditions): 10 µM unless noted

In experiment [1] the test system is RPMI-8226 leukemia.
The test system of experiment [2] is OVCAR-8 ovarian.
In experiment [3] the test system is OVCAR-5 ovarian.
Experiment [4] relates to OVCAR-4 ovarian.
In experiment [5] the test system is SK-OV-3 ovarian.
The test system of experiment [6] is IGROV1 ovarian.
For experiment [7], the system named is OVCAR-3 ovarian.
Experiment [8] deals with HS 578T breast.
Experiment [9] relates to NCI/ADR-RES ovarian.
The test system of experiment [10] is T-47D breast.
For experiment [11], the system named is BT-549 breast.
The subject of experiment [12] is MDA-MB-435 melanoma.
For experiment [13], the system named is SW-620 colon.
The subject of experiment [14] is MCF7 breast.
Experiment [15] deals with HCT-116 colon.
For experiment [16], the system named is HCC-2998 colon.
Experiment [17] relates to KM12 colon.

Turning to `O=C1NCc2ccc3c(-c4cccc(Cl)c4)c[nH]c3c21`, the growth in [1] is 25.8%; in experiment [2] it was 25.4%; in [3], 39.7%; in experiment [4], 53.6%; in [5], 10.9%; in experiment [6], 32.2%. The growth in experiment [7] is -5.67% (active); in experiment [8], 31.3%; in experiment [9], 6.99% (active); in experiment [10] it was 39%; in [11], 58.5%; in experiment [12] it was -26.2% (active). For the same molecule, the growth in experiment [13] is 20.7%; in [14] it was 17.5%; in [15] it was 14.2%; in experiment [16], 25.3%; in experiment [17], 19.1%.
With `C=C1C(=O)O[C@H]2[C@H]1CCC(/C=N/c1ncc(Br)cc1N)=C\CC[C@@]1(C)O[C@@H]21`, the growth in experiment [1] is -24.1% (active); in experiment [2] it was 4.39% (active); in experiment [3], 49.4%; in experiment [4], 37%; in experiment [5] it was 69.3%; in experiment [6], -1.81% (active). In addition, the growth in experiment [7] is -58.3% (active); in experiment [8], 32.4%; in [9], 58%; in [10] it was 5.65% (active); in experiment [11], 1.35% (active); in experiment [12], 22.6%. Further, the growth in experiment [13] is -62.7% (active); in experiment [14] it was -3.68% (active); in [15] it was -52.6% (active); in [16] it was 62.2%; in experiment [17] it was 53.9%.
Take `CC[C@H](Nc1ncnc2nc[nH]c12)c1nc2cccc(CC(=O)c3ccc(C(=O)NO)cc3)c2c(=O)n1-c1ccccc1`: the growth is 45.1% in [1]; 81.3% in experiment [2]; 97.9% in [3]; 78.3% in experiment [4]; 98.8% in experiment [5]; 89.1% in [6]. The growth in experiment [7] was 76.9%; in experiment [8], 72%; in experiment [9], 94%; in experiment [10], 50.7%; in experiment [11], 85.8%; in experiment [12], 97.6%. The growth is 96.3% in [13]; 77.9% in experiment [14]; 90.5% in experiment [15]; 88.9% in [16]; 93.5% in experiment [17].
`NS(=O)(=O)c1ccc(-n2ncc(NC(=O)Nc3ccc(S(=O)(=O)Nc4nccs4)cc3)c2-c2ccccc2)cc1`: the growth was 103% in experiment [1]; 102% in [2]; 99% in [3]; 101% in experiment [4]; 99.5% in experiment [5]; 105% in experiment [6]. The growth is 111% in experiment [7]; 102% in [8]; 105% in [9]; 94.2% in experiment [10]; 103% in [11]; 98.1% in experiment [12]. For the same molecule, the growth is 98.5% in [13]; 92% in experiment [14]; 93% in experiment [15]; 107% in [16]; 108% in experiment [17].
For the molecule `COc1ccc(NC(=O)c2ccc(Nc3ncnc4[nH]c(C)c(C)c34)cc2)cc1`, the growth in experiment [1] is 111%; in [2], 98.9%; in [3], 108%; in experiment [4], 126%; in [5], 109%; in experiment [6] it was 110%. Besides, the growth was 103% in experiment [7]; 113% in experiment [8]; 103% in experiment [9]; 89.2% in [10]; 99.1% in experiment [11]; 108% in experiment [12]. The growth in [13] is 102%; in [14], 100%; in [15] it was 106%; in experiment [16], 104%; in [17], 103%.
As for `S=c1ssnc1-c1cc2ccccc2o1`, the growth in [1] was 21.4%; in experiment [2], 86%; in experiment [3] it was 105%; in [4], 83.2%; in [5], 85.7%; in [6], -54% (active). Moreover, the growth is 80.4% in [7]; 61.9% in experiment [8]; 78% in experiment [9]; 64.5% in experiment [10]; 103% in experiment [11]; 57% in [12]. The growth in experiment [13] was 71.5%; in experiment [14], 65.5%; in experiment [15], 59.5%; in [16], 98.3%; in experiment [17], 81.6%.
As for `C=C1C(=O)O[C@H]2[C@H]1CC/C(COC(=O)c1c[nH]c3ccccc13)=C\CC[C@@]1(C)O[C@@H]21`, the growth in experiment [1] was -27.4% (active); in experiment [2], 5% (active); in experiment [3], -25.3% (active); in [4] it was -90.6% (active); in experiment [5], 68.9%; in experiment [6], -56.2% (active). Further, the growth in experiment [7] is -94.2% (active); in experiment [8], 3.21% (active); in [9] it was -4.86% (active); in experiment [10], -49.2% (active); in experiment [11] it was -37.2% (active); in [12], -82.9% (active). For the same molecule, the growth in [13] is -61.4% (active); in experiment [14] it was -52.7% (active); in experiment [15] it was -86.1% (active); in experiment [16] it was -80.9% (active); in experiment [17], -47.4% (active).
Turning to `N#Cc1ccc(Oc2ccc3ccc(=O)oc3c2)cc1`, the growth is 81.5% in experiment [1]; 87.2% in experiment [2]; 104% in [3]; 109% in experiment [4]; 112% in experiment [5]; 121% in experiment [6]. For the same molecule, the growth was 117% in experiment [7]; 93.4% in [8]; 107% in experiment [9]; 94.5% in experiment [10]; 110% in experiment [11]; 120% in [12]. In addition, the growth in experiment [13] is 96.5%; in experiment [14], 97.3%; in experiment [15] it was 91.5%; in experiment [16], 104%; in experiment [17], 96.2%.
Regarding `CSc1nc(-c2cccs2)c2c(N)[nH]nc2n1`, the growth in experiment [1] is 112%; in experiment [2] it was 102%; in experiment [3], 106%; in [4], 108%; in experiment [5], 89.9%; in experiment [6], 111%. The growth was 109% in [7]; 106% in experiment [8]; 102% in [9]; 90.3% in experiment [10]; 96.4% in [11]; 117% in [12]. For the same molecule, the growth in experiment [13] was 119%; in [14], 94.3%; in experiment [15], 92.2%; in experiment [16], 107%; in experiment [17] it was 48.8%.
